Some test systems named below: NCI-H23 lung; NCI-H226 lung; NCI-H322M lung; HOP-62 NSCLC; NCI-H460 lung; HOP-92 NSCLC; NCI-H522 lung; A549/ATCC NSCLC; 786-0 renal; DU-145 prostate; K-562 leukemia; MALME-3M melanoma; MDA-MB-231 breast; RXF 393 renal; SF-268 CNS; SF-295 CNS; SF-539 CNS; UACC-257 melanoma; M14 melanoma; COLO 205 colon.
What all share (assay): NCI-60 one-dose screen, 48 h (100 = growth as untreated, 0 = no growth, -100 = all killed)
Conditions in all cases: 10 µM unless noted

Molecules are shown by their SMILES. Compounds without any hit were thinned out: in the full panel of roughly 83,000, 20% have a hit.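 Single-dose data. Exposure time 48 hours. Values below 10 considered active.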 Unmarked numbers belong to inactive results. Calls of active or inactive are those of the source.

With `COc1ccc(-c2nn(-c3ccc(NC(=O)Nc4ccc(Cl)c(Cl)c4)cc3)cc2-c2ccncc2)cc1Cl`, the growth in the assay with NCI-H23 lung was 6.03% (active); with NCI-H226 lung, 6.82% (active); in the assay on NCI-H322M lung, 47.2%; in the assay with HOP-62 NSCLC, 20.7%; in the assay with NCI-H460 lung, -21.1% (active); in the assay with HOP-92 NSCLC, -17% (active). Also, the growth is 0.622% (active) with NCI-H522 lung; 15% in the assay with A549/ATCC NSCLC; 2.7% (active) in the assay with 786-0 renal; 28.6% in the assay with DU-145 prostate; 11.6% in the assay on K-562 leukemia; 16% with MALME-3M melanoma. Besides, the growth is 0.693% (active) in the assay with MDA-MB-231 breast; -55.7% (active) in the assay on RXF 393 renal; 31.1% in the assay on SF-268 CNS; 1.08% (active) with SF-295 CNS; 15.7% in the assay with SF-539 CNS; 11.9% in the assay on UACC-257 melanoma. The growth with M14 melanoma is 6.66% (active).
As to `Cc1nc(-c2ccc(Cl)cc2)ccc1NC(=O)Nc1cccc(C(F)(F)F)c1`, the growth in the assay with NCI-H23 lung is 95.6%; in the assay on NCI-H226 lung, 97.9%; in the assay on NCI-H322M lung it was 109%; in the assay on HOP-62 NSCLC it was 109%; in the assay with NCI-H460 lung, 64.5%; with HOP-92 NSCLC, 96.4%. Moreover, the growth was 52.9% in the assay with NCI-H522 lung; 93.1% in the assay with A549/ATCC NSCLC; 101% with 786-0 renal; 97.6% in the assay with DU-145 prostate; 80.6% in the assay on K-562 leukemia; 126% with MALME-3M melanoma. Moreover, the growth was 115% in the assay with MDA-MB-231 breast; 104% in the assay with RXF 393 renal; 98.4% in the assay on SF-268 CNS; 98.4% in the assay on SF-295 CNS; 94.1% in the assay with SF-539 CNS; 98.9% with UACC-257 melanoma. Moreover, the growth with M14 melanoma is 101%.
With `Cc1[nH]n(C(=O)c2ccncc2)c(=O)c1N=Nc1ccc(S(=O)(=O)Nc2ccncn2)cc1`, the growth with NCI-H23 lung was 100%; with NCI-H226 lung, 90%; in the assay with NCI-H322M lung, 115%; in the assay on HOP-62 NSCLC, 76.6%; with NCI-H460 lung, 115%; in the assay with HOP-92 NSCLC it was 54.7%. In addition, the growth in the assay with NCI-H522 lung was 102%; with A549/ATCC NSCLC, 18.9%; with COLO 205 colon, 127%; with DU-145 prostate, 126%; with K-562 leukemia, 55.3%; in the assay with MALME-3M melanoma, 124%. Further, the growth in the assay with MDA-MB-231 breast was 103%; with SF-268 CNS, 95.5%; in the assay on SF-295 CNS it was 134%; with SF-539 CNS it was 107%; in the assay on UACC-257 melanoma it was -1.41% (active); with M14 melanoma, 106%.
In the case of `CCN(CC)CCNCC(O)Cc1ccc(OC)cc1` (stereo not drawn), the growth in the assay with NCI-H23 lung is 103%; in the assay on NCI-H226 lung, 90.5%; in the assay with NCI-H322M lung, 91.4%; in the assay on HOP-62 NSCLC it was 102%; in the assay with NCI-H460 lung, 107%; in the assay with HOP-92 NSCLC it was 81.4%. Moreover, the growth was 66.1% in the assay with NCI-H522 lung; 96% with A549/ATCC NSCLC; 98.5% in the assay on 786-0 renal; 110% in the assay with DU-145 prostate; 105% with K-562 leukemia; 113% with MALME-3M melanoma. Further, the growth was 105% in the assay on MDA-MB-231 breast; 103% in the assay with RXF 393 renal; 107% in the assay on SF-268 CNS; 104% in the assay on SF-295 CNS; 106% in the assay on SF-539 CNS; 86.1% with UACC-257 melanoma. Further, the growth in the assay with M14 melanoma is 104%.
Turning to `CC(C)(C)NC(C1=CC(C)(C)c2ccccc2C1=O)c1ccccc1` (stereo not drawn), the growth is 9.47% (active) in the assay on NCI-H23 lung; -68.6% (active) in the assay on NCI-H226 lung; -1.08% (active) in the assay with NCI-H322M lung; -13.8% (active) in the assay on HOP-62 NSCLC; -49.2% (active) in the assay with NCI-H460 lung; -50.8% (active) with HOP-92 NSCLC. Besides, the growth in the assay with NCI-H522 lung is -81.5% (active); with A549/ATCC NSCLC, -9.21% (active); with 786-0 renal, -94% (active); with DU-145 prostate, -26.2% (active); with K-562 leukemia, -34.8% (active); in the assay with MALME-3M melanoma it was -43% (active). Further, the growth in the assay on MDA-MB-231 breast was -1.43% (active); in the assay on SF-268 CNS, -11.3% (active); in the assay with SF-295 CNS, 37.8%; in the assay with SF-539 CNS it was -40.7% (active); in the assay on UACC-257 melanoma it was -59.3% (active); in the assay on M14 melanoma, -41.5% (active).
In the case of `COc1ccc(NC(=O)Nc2ccc(-c3ccc(OC)c(OC)c3)nc2C)cc1`, the growth with NCI-H23 lung was 67.4%; in the assay with NCI-H226 lung, 58%; with NCI-H322M lung, 87%; in the assay on HOP-62 NSCLC, 56.5%; in the assay with NCI-H460 lung, 17.6%; in the assay on HOP-92 NSCLC, 73.4%. Also, the growth in the assay on NCI-H522 lung is 49.9%; in the assay with A549/ATCC NSCLC it was 57%; in the assay with 786-0 renal, 11.1%; with DU-145 prostate, 72.2%; in the assay on K-562 leukemia, 73.2%; in the assay on MALME-3M melanoma, 44.1%. The growth was 40.5% in the assay on MDA-MB-231 breast; 58.2% in the assay with RXF 393 renal; 59.2% with SF-268 CNS; 102% with SF-295 CNS; 70.6% with SF-539 CNS; 55.5% with UACC-257 melanoma. Moreover, the growth with M14 melanoma is 72.1%.
For the molecule `CN1C(=O)C2(SCC(C(=O)NCC(=O)OC(C)(C)C)N2C(=O)C2CCCCC2)c2ccccc21` (stereo not drawn), the growth with NCI-H23 lung was 94.4%; in the assay with NCI-H226 lung, 91.6%; in the assay with NCI-H322M lung, 95.3%; in the assay on HOP-62 NSCLC it was 95%; in the assay with NCI-H460 lung, 102%; in the assay with HOP-92 NSCLC, 85.8%. Also, the growth is 80.9% with NCI-H522 lung; 95.2% in the assay on A549/ATCC NSCLC; 94.7% in the assay on 786-0 renal; 105% in the assay on DU-145 prostate; 101% with MALME-3M melanoma; 100% with MDA-MB-231 breast. Further, the growth is 105% in the assay on RXF 393 renal; 96.7% with SF-268 CNS; 96.9% in the assay with SF-295 CNS; 99.8% in the assay on SF-539 CNS; 92.7% in the assay with UACC-257 melanoma; 100% in the assay with M14 melanoma.
Regarding `O=C1C(SCCO)=C(SCCO)C(=O)N1c1ccc(-c2ccccc2)cc1`, the growth in the assay on NCI-H23 lung was 88.9%; with NCI-H226 lung, 74.9%; in the assay on NCI-H322M lung it was 124%; in the assay on HOP-62 NSCLC it was 91.5%; with NCI-H460 lung, 108%; in the assay on HOP-92 NSCLC, 39.9%. The growth with NCI-H522 lung was -61.3% (active); with A549/ATCC NSCLC it was 105%; in the assay with 786-0 renal, 82.3%; in the assay with DU-145 prostate, 27.1%; in the assay on K-562 leukemia it was -0.074% (active); in the assay on MALME-3M melanoma, -44.5% (active). In addition, the growth in the assay on MDA-MB-231 breast is 95%; in the assay with SF-268 CNS it was 41.1%; in the assay on SF-295 CNS it was 103%; with SF-539 CNS, 104%; in the assay on UACC-257 melanoma it was -5.64% (active); with M14 melanoma, 85.7%.

(Values after PubChem BioAssay (NCI).)
